# Source: ChEMBL document CHEMBL1961873, “Compounds: GSK PKIS; Assays: Nanosyn kinase panel” (2012)
# Target: Receptor tyrosine-protein kinase erbB-2 (Homo sapiens) (UniProt P04626)
# Conditions: at 0.1 µM
# Chain of Receptor tyrosine-protein kinase erbB-2 (Homo sapiens) (P04626 whole entry): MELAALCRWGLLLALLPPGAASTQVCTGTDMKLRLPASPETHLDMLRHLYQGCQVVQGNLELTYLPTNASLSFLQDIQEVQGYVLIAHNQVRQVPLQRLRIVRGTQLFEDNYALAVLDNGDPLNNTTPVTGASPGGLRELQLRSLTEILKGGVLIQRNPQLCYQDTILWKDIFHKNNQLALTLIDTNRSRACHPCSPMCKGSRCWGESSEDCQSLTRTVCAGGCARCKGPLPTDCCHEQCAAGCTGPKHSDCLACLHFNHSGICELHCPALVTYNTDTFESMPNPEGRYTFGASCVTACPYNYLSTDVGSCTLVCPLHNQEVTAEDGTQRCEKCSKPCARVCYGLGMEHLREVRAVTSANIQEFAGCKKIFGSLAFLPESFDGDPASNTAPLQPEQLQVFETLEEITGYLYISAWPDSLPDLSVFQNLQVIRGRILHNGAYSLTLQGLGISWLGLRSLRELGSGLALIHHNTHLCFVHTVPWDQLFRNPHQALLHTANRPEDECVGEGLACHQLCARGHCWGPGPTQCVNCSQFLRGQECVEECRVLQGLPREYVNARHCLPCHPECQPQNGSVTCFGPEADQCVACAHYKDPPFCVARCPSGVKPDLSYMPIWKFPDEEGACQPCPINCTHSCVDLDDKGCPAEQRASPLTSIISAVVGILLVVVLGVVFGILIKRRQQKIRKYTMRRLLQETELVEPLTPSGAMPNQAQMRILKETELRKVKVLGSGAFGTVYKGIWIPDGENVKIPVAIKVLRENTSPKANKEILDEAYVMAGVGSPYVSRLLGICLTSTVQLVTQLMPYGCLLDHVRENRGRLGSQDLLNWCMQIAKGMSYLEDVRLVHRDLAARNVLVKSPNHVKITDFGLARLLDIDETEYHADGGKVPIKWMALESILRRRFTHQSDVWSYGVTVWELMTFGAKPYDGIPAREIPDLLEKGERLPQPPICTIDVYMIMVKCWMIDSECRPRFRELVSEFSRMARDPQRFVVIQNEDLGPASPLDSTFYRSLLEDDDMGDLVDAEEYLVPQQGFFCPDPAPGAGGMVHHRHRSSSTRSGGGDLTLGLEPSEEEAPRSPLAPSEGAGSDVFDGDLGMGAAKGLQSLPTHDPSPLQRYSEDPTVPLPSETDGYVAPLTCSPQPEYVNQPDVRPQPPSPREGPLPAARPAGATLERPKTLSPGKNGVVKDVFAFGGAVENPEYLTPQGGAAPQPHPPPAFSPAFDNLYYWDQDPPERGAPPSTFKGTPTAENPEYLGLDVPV
row,SMILES,inhibition [%]
1,Fc1ccc(-c2cc(-c3c[nH]nc3-c3ccccn3)ccn2)cc1,4.82
2,Clc1ccc(-c2nn3ncccc3c2-c2ccnc(Nc3ccccc3)n2)cc1,-4.83
3,CC1=C(C(=O)Nc2cc(Cl)c3[nH]ncc3c2)C(c2ccc(C(F)(F)F)cc2)CC(=O)N1 (stereo unspecified),2.74
4,CC(C)(CO)CNC(=O)c1ccc2c(c1)/C(=N/Nc1ccc(S(N)(=O)=O)cc1)C(=O)N2,0.9
5,COc1cccc(-c2c[nH]c3c(N/N=C/c4ccncc4)ncnc23)c1,0.26
6,Cc1ccc(O)cc1Nc1ccnc2cc(-c3ccccn3)ccc12,2.16
7,Cc1cccc2c1NC(=O)/C2=N\Nc1ccc(S(N)(=O)=O)cc1,0.78
8,CN1CCC(n2cnc(-c3ccc(F)cc3)c2-c2ccnc(Nc3ccccc3)n2)CC1,5.05
9,COc1ccc2[nH]c3c4[nH]c5ccc(OC)cc5c4c4c(c3c2c1)C(=O)NC4=O,1.76
10,CNC(=O)c1cncc(/C=C/c2ccccc2Cl)c1,0.54
11,COC(=O)Nc1nc2ccc(Oc3ccc(NC(=O)Nc4cccc(Cl)c4)cc3)cc2[nH]1,-0.47
12,COc1ccc(-c2cc(-c3c[nH]nc3-c3ccccn3)ccn2)cc1,2.88
13,CCn1c(-c2nonc2N)nc2ccccc21,0.88
14,COc1ccc(CNC(=O)c2ccc(-c3cc(-c4nnc(C)o4)ccc3C)cc2)cc1,3.57
15,Fc1cccc(COc2ccc(Nc3ncnc4sc(-c5ccco5)cc34)cc2Cl)c1,-0.58
16,CCn1c(-c2nonc2N)nc2c(C#CC(C)(C)O)ncc(OC3CCNCC3)c21,5.64
17,CNC(=O)c1cc(-c2ccc(F)cc2)cc(-c2ccc(S(=O)(=O)N3CCCC3)cc2)c1N,2.24

row,SMILES,inhibition [%]
1,COc1cc(N2CCN(C(C)C)CC2)ccc1Nc1nc(Nc2ccc(F)cc2C(N)=O)c2cc[nH]c2n1,2.4
2,CCn1c(-c2nonc2N)nc2cnc(Oc3cccc(NC(=O)c4ccc(N(C)C)cc4)c3)cc21,1.13
3,COc1ccc2c(-c3ccnc(Nc4cccc(OC(F)(F)F)c4)n3)cnn2n1,1.6
4,NS(=O)(=O)c1ccc(N/N=C2\C(=O)Nc3ccc4ncccc4c32)cc1,1.33
5,O=C(Nc1n[nH]c2cc(-c3ccc(F)cc3)ccc12)C1CC1,1.75
6,c1cc(-c2cnn3nc(N4CCOCC4)ccc23)nc(NC2CC2)n1,1.45
7,CCc1nn2ncccc2c1-c1ccnc(NC2CC2)n1,3.58
8,CN1CCC(n2cnc(-c3ccc(F)cc3)c2-c2ccnc(N)n2)CC1,1.81
9,COc1ccc(-c2cc3c(N)ncnc3o2)cc1,-0.84
10,COc1ccc(-c2oc3ncnc(N)c3c2-c2ccc(NC(=O)Nc3cc(C(F)(F)F)ccc3F)cc2)cc1,4.07
11,COc1cc(Nc2nccc(Nc3ccc4c(C)n[nH]c4c3)n2)cc(OC)c1OC,-1.05
12,COC(=O)c1sc(-n2cnc3cc(OC)c(OC)cc32)cc1OCc1ccccc1C(F)(F)F,3.29
13,N#Cc1c(NC(=O)c2ccc(F)cc2)sc2c1CCCC2,-0.32
14,NS(=O)(=O)c1ccc(Nc2ncc(-c3ccccc3)o2)cc1,2.57
15,CCn1cc(-c2ccnc3[nH]ccc23)c(-c2cccc(NC(=O)Nc3ccc(OCc4ccccc4)cc3)c2)n1,2.85
16,c1ccc(-c2nc3n(c2-c2ccc4c(c2)OCO4)CCC3)nc1,1.28

# Target: Receptor tyrosine-protein kinase erbB-2 (Homo sapiens) (UniProt P04626)
# Conditions: at 1 µM
row,SMILES,inhibition [%]
1,Fc1ccc(-c2cc(-c3c[nH]nc3-c3ccccn3)ccn2)cc1,6.84
2,Clc1ccc(-c2nn3ncccc3c2-c2ccnc(Nc3ccccc3)n2)cc1,6.14
3,CC1=C(C(=O)Nc2cc(Cl)c3[nH]ncc3c2)C(c2ccc(C(F)(F)F)cc2)CC(=O)N1 (stereo unspecified),1.78
4,CC(C)(CO)CNC(=O)c1ccc2c(c1)/C(=N/Nc1ccc(S(N)(=O)=O)cc1)C(=O)N2,3.86
5,COc1cccc(-c2c[nH]c3c(N/N=C/c4ccncc4)ncnc23)c1,2.47
6,Cc1ccc(O)cc1Nc1ccnc2cc(-c3ccccn3)ccc12,11.6
7,Cc1cccc2c1NC(=O)/C2=N\Nc1ccc(S(N)(=O)=O)cc1,1.05
8,CN1CCC(n2cnc(-c3ccc(F)cc3)c2-c2ccnc(Nc3ccccc3)n2)CC1,15.9
9,COc1ccc2[nH]c3c4[nH]c5ccc(OC)cc5c4c4c(c3c2c1)C(=O)NC4=O,5.83
10,CNC(=O)c1cncc(/C=C/c2ccccc2Cl)c1,5.61
11,COC(=O)Nc1nc2ccc(Oc3ccc(NC(=O)Nc4cccc(Cl)c4)cc3)cc2[nH]1,5.3
12,COc1ccc(-c2cc(-c3c[nH]nc3-c3ccccn3)ccn2)cc1,6.13
13,CCn1c(-c2nonc2N)nc2ccccc21,-2.17
14,COc1ccc(CNC(=O)c2ccc(-c3cc(-c4nnc(C)o4)ccc3C)cc2)cc1,10.7
15,Fc1cccc(COc2ccc(Nc3ncnc4sc(-c5ccco5)cc34)cc2Cl)c1,14.7
16,CCn1c(-c2nonc2N)nc2c(C#CC(C)(C)O)ncc(OC3CCNCC3)c21,3.93
17,CNC(=O)c1cc(-c2ccc(F)cc2)cc(-c2ccc(S(=O)(=O)N3CCCC3)cc2)c1N,7.8

row,SMILES,inhibition [%]
1,COc1cc(N2CCN(C(C)C)CC2)ccc1Nc1nc(Nc2ccc(F)cc2C(N)=O)c2cc[nH]c2n1,3.8
2,CCn1c(-c2nonc2N)nc2cnc(Oc3cccc(NC(=O)c4ccc(N(C)C)cc4)c3)cc21,-0.18
3,COc1ccc2c(-c3ccnc(Nc4cccc(OC(F)(F)F)c4)n3)cnn2n1,2.79
4,NS(=O)(=O)c1ccc(N/N=C2\C(=O)Nc3ccc4ncccc4c32)cc1,-2.88
5,O=C(Nc1n[nH]c2cc(-c3ccc(F)cc3)ccc12)C1CC1,-0.76
6,c1cc(-c2cnn3nc(N4CCOCC4)ccc23)nc(NC2CC2)n1,1.94
7,CCc1nn2ncccc2c1-c1ccnc(NC2CC2)n1,5.82
8,CN1CCC(n2cnc(-c3ccc(F)cc3)c2-c2ccnc(N)n2)CC1,3.61
9,COc1ccc(-c2cc3c(N)ncnc3o2)cc1,0.38
10,COc1ccc(-c2oc3ncnc(N)c3c2-c2ccc(NC(=O)Nc3cc(C(F)(F)F)ccc3F)cc2)cc1,8.56
11,COc1cc(Nc2nccc(Nc3ccc4c(C)n[nH]c4c3)n2)cc(OC)c1OC,0.32
12,COC(=O)c1sc(-n2cnc3cc(OC)c(OC)cc32)cc1OCc1ccccc1C(F)(F)F,-2.49
13,N#Cc1c(NC(=O)c2ccc(F)cc2)sc2c1CCCC2,-0.51
14,NS(=O)(=O)c1ccc(Nc2ncc(-c3ccccc3)o2)cc1,2.77
15,CCn1cc(-c2ccnc3[nH]ccc23)c(-c2cccc(NC(=O)Nc3ccc(OCc4ccccc4)cc3)c2)n1,2.75
16,c1ccc(-c2nc3n(c2-c2ccc4c(c2)OCO4)CCC3)nc1,-0.6
